PubChem BioAssay (NCATS)
Records with an inconclusive call do not appear. The source made the active and inactive calls. Unless noted, calls come from the whole dose curve; as a rule, active = well fitted curve in the direction sought with a large enough effect; inconclusive = small, poorly fitted or top-dose-only effect, or another doubt; inactive = no such curve, though single readings can be large; an effect the other way counts as inactive or inconclusive.

Columns and labels:
[1] = Cell Viability - LYMP2-019 (AID 973); conditions: LYMP2-019 lymphoblastoid cell line viability; series mostly up to 92.2 µM; note: nearly all actives have a fitted effect of over 55% in size; note: potency is the fitted concentration of half-maximal effect
How it was run: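 AC50 values come from Hill-equation fits of luminescent intracellular ATP (CellTiter-Glo, 30 min, room temperature) following 24 h compound exposure at 37 C. Cells: LYMP2-019 lymphoblastoid line, 2500 per well, in complete culture medium.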

[2] = Cell Viability - LYMP2-021 (AID 974); conditions: LYMP2-021 lymphoblastoid cells viability; series mostly up to 92.2 µM; note: nearly all actives have a fitted effect of over 55% in size; note: potency is the fitted concentration of half-maximal effect
How it was run: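 AC50 values come from Hill-equation fits to CellTiter-Glo luminescence (ATP content), read after 24 hour compound exposure at 37 C of 2500 LYMP2-021 lymphoblastoid cells/well; tetraoctylammonium bromide as positive control.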

[3] = Cell Viability - LYMP2-023 (AID 975); conditions: LYMP2-023 lymphoblastoid cell viability; series mostly up to 92.2 µM; note: nearly all actives have a fitted effect of over 55% in size; note: potency is the fitted concentration of half-maximal effect
How it was run: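 Intracellular ATP, read by CellTiter-Glo luminescence, reports viability after 24 hr compound exposure at 37 C. 2500 lymphoblastoid cells/well (LYMP2-023) seeded 5 hr beforehand; Hill fits give AC50; positive control tetraoctylammonium bromide.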

[4] = Cell Viability - LYMP2-025 (AID 976); conditions: LYMP2-025 lymphoblastoid cell viability; series mostly up to 92.2 µM;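 note: plate controls were DMSO only for no effect and tetraoctylammonium bromide control for full effect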
How it was run: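 Cytotoxicity read as loss of intracellular ATP (luciferase luminescence) after 24 h compound treatment at 37 C. Uses LYMP2-025 lymphoblastoid cells in 1536-well format; Hill-equation modelling gives AC50; tetraoctylammonium bromide as positive control.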

[5] = Cell Viability - LYMP2-002 (AID 977); conditions: LYMP2-002 lymphoblastoid cell viability, qHTS; series mostly up to 92.2 µM; note: potency is the fitted concentration of half-maximal effect
How it was run: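 Human lymphoblastoid cells (2500/well) in complete medium were preincubated 5 hr at 37 C, then exposed to compounds for 24 hr at 37 C. Intracellular ATP was read by CellTiter-Glo luminescence; AC50 came from Hill-equation concentration-response fits.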

[6] = Cell Viability - LYMP2-006 (AID 978); conditions: LYMP2-006 lymphoblastoid cell viability, qHTS; series mostly up to 92.2 µM; note: nearly all actives have a fitted effect of over 60% in size; note: potency is the fitted concentration of half-maximal effect
How it was run: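 Concentration-dependent loss of intracellular ATP in a human lymphoblastoid line after 24 hr treatment at 37 C was measured by CellTiter-Glo luminescence, with AC50 values obtained from standard Hill-equation modelling.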

[7] = Cell Viability - LYMP2-008 (AID 980); conditions: LYMP2-008 lymphoblastoid cell viability, qHTS; series mostly up to 92.2 µM; note: nearly all actives have a fitted effect of over 60% in size; note: potency is the fitted concentration of half-maximal effect
How it was run: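 Cytotoxicity determined from ATP-dependent luciferase luminescence (CellTiter-Glo) following 24 h compound exposure of human lymphoblastoid LYMP2-008 cells at 37 C. Concentration-response data fitted to the Hill equation to give AC50.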

[8] = Cell Viability - LYMP2-010 (AID 981); conditions: LYMP2-010 lymphoblastoid cell viability, qHTS; series mostly up to 92.2 µM; note: nearly all actives have a fitted effect of over 55% in size; note: potency is the fitted concentration of half-maximal effect
How it was run: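 CellTiter-Glo ATP luminescence measured cytotoxicity after 24 h compound exposure at 37 C. LYMP2-010 cells were seeded at 2500/well, with tetraoctylammonium bromide as control; concentration-response curves gave AC50 values by the Hill equation.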

[9] = Cell Viability - LYMP2-012 (AID 982); conditions: LYMP2-012 lymphoblastoid cell viability qHTS; series mostly up to 92.2 µM; note: potency is the fitted concentration of half-maximal effect
[10] = Cell Viability - LYMP2-014 (AID 983); conditions: LYMP2-014 lymphoblastoid cells, viability qHTS; series mostly up to 92.2 µM; note: nearly all actives have a fitted effect of over 50% in size; note: potency is the fitted concentration of half-maximal effect
How it was run: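 Intracellular ATP loss, read by luciferase luminescence, measures acute cytotoxicity after 24 h compound exposure of lymphoblastoid LYMP2-014 cells (2500/well, 37 C). Concentration-response data fitted to the Hill equation for AC50.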

[11] = Cell Viability - LYMP2-016 (AID 984); conditions: LYMP2-016 lymphoblastoid cell viability, qHTS; series mostly up to 92.2 µM; note: nearly all actives have a fitted effect of over 55% in size; note: potency is the fitted concentration of half-maximal effect
How it was run: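 Acute toxicity in a Coriell human lymphoblastoid line is scored as loss of intracellular ATP over 24 h of treatment in complete medium. CellTiter-Glo signal is fitted across concentrations with the Hill equation to give AC50.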

[12] = Cell Viability - LYMP2-018 (AID 985); conditions: LYMP2-018 lymphoblastoid cells, viability (qHTS); series mostly up to 92.2 µM; note: nearly all actives have a fitted effect of over 50% in size; note: potency is the fitted concentration of half-maximal effect
How it was run: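 Viability read as CellTiter-Glo luminescence (cellular ATP) after 24 hr compound exposure at 37 C of 2500 LYMP2-018 lymphoblastoid cells/well, pre-plated 5 hr. Hill-equation modelling gave AC50.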

[13] = Cell Viability - LYMP2-022 (AID 987); conditions: LYMP2-022 lymphoblastoid cell viability; series mostly up to 92.2 µM; note: nearly all actives have a fitted effect of over 55% in size; note: potency is the fitted concentration of half-maximal effect
How it was run: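 Cytotoxicity read as decreased cellular ATP (CellTiter-Glo luminescence, 30 min room temperature) after 24 hours compound exposure of 2500 lymphoblastoid LYMP2-022 cells/well at 37 C. Concentration-response data fitted with standard Hill equation for AC50.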

[14] = Cell Viability - LYMP2-024 (AID 988); conditions: LYMP2-024 lymphoblastoid cell viability; series mostly up to 92.2 µM; note: nearly all actives have a fitted effect of over 60% in size; note: potency is the fitted concentration of half-maximal effect
How it was run: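 Cytotoxicity was taken as a decrease in ATP (CellTiter-Glo luminescence) after 24 hr compound exposure at 37 C of LYMP2-024 lymphoblastoid cells, 2500 cells/well. Concentration-response data were fitted to the Hill equation to give AC50.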

[15] = Cell Viability - LYMP2-026 (AID 989); conditions: LYMP2-026 lymphoblastoid cell viability, qHTS; series mostly up to 92.2 µM; note: nearly all actives have a fitted effect of over 50% in size; note: potency is the fitted concentration of half-maximal effect
How it was run: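 Cytotoxicity read as ATP-dependent luminescence (CellTiter-Glo, 30 min room temperature) after 24 h compound treatment at 37 C. LYMP2-026 lymphoblastoid line seeded at 2500 cells/well; AC50 derived by standard Hill equation.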

[16] = target: Alpha-galactosidase A (Homo sapiens) (UniProt P06280); assay: Counterscreen for Glucocerebrosidase Inhibitors: qHTS Assay for Human alpha-Galactosidase at pH 4.5 (AID 992); conditions: purified enzyme, fluorogenic substrate; series mostly up to 76.9 µM; note: 0% is about no effect
Alpha-galactosidase A (Homo sapiens), sequence (P06280 whole entry, looked up): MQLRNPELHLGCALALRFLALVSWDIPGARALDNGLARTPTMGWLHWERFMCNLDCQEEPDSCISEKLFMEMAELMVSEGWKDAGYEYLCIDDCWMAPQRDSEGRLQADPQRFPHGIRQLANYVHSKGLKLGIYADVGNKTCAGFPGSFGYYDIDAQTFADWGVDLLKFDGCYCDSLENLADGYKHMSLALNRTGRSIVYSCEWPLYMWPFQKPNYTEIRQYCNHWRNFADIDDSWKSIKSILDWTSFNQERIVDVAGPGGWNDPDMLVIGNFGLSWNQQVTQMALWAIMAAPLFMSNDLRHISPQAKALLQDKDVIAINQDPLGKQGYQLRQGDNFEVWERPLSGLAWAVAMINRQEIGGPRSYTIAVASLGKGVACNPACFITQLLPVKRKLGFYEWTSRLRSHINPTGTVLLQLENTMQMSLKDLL
How it was run: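 Fluorogenic 4-MU alpha-D-galactoside (80 uM) hydrolysis, 2 nM enzyme, pH 4.5 citrate buffer + 0.005% Tween-20; 20 min RT; NaOH/glycine pH 10 stop; Ex365/Em440. Compounds titrated 0.7 nM–77 uM; Hill-equation AC50.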

[17] = target: alpha-glucosidase (Oryza sativa, rice) (UniProt Q653V4); assay: Counterscreen for Glucocerebrosidase Inhibitors: qHTS Assay for Rice alpha-Glucosidase at pH 5.0 (AID 997); conditions: rice alpha-glucosidase enzyme activity; series mostly up to 76.9 µM;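 note: 0% = full activity with enzyme and -100% = basal without enzyme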
How it was run: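 Endpoint fluorogenic assay at pH 5.0: compounds (0.7 nM to 77 uM) titrated against 4 nM rice enzyme and 400 uM 4-MU-alpha-glucoside for 20 min at room temperature; NaOH/glycine stop, read ex 365/em 440 nm, Hill-fitted AC50.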

[18] = Validation of Assay for Modulators of Lamin A Splicing (AID 1459; active = well fitted curve in the direction sought with a large enough effect in the signal ratio; the % refers to the signal ratio;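 note: cells exposed to compound for two days before reading; 0% is about no effect; ratio rise marks activators and ratio drop marks inhibitors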); conditions: Lamin A splicing dual RFP/GFP fluorescence reporter; series mostly up to 9.22 µM
How it was run: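 Splicing correction is reported by an EGFP-containing lamin A minigene in stably transfected S3 HeLa cells, while DsRed2 controls for viability and nonspecific signal. Cells are exposed to compounds for 48 hrs before the GFP over RFP ratio is taken.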

[19] = target: DNA repair nuclease/redox regulator APEX1 (Homo sapiens) (UniProt P27695); assay: qHTS Validation Assay for Inhibitors of the Human Apurinic/apyrimidinic Endonuclease 1 (APE1) (AID 1705;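 note: TAMRA fluorescence gain over two minutes as APE1 cuts a quenched THF abasic duplex; % is set by controls: 0 for no effect and ±100 for the full control effect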); conditions: purified APE1 endonuclease activity, fluorescence, titration; series mostly up to 57.1 µM
DNA repair nuclease/redox regulator APEX1 (Homo sapiens), sequence (P27695 whole entry, looked up): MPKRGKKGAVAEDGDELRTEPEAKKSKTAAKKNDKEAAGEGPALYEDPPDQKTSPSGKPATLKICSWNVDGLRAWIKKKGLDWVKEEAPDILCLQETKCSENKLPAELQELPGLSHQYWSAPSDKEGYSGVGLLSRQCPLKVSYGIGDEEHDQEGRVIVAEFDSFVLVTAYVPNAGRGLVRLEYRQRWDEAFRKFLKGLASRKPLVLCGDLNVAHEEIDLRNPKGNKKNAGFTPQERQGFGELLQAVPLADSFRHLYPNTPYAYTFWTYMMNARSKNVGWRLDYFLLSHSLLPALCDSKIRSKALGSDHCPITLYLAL
How it was run: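 Endonuclease activity of human APE1 is followed as dequenching when the enzyme incises a tetrahydrofuran abasic site in a short duplex labelled 5'-TAMRA/3'-BHQ-2 (50 nM final), after 15 min enzyme–compound preincubation at room temperature.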

[20] = qHTS Assay for Lipid Storage Modulators (AID 1519; calls by dose curve; for activity change, negative = inhibition: % is set by controls: 0 for no effect and ±100 for the full control effect); conditions: Drosophila S3 cells, BODIPY lipid droplet/cell ratio, laser cytometry, cells loaded with oleic acid; for activity change, negative = inhibition: at 57.5 µM (top of the series)
How it was run: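 Cells seeded at 5,000 per well were treated with compounds over a concentration series and loaded with oleic acid (400 uM, as added). Lipid droplet fluorescence (488 nm excitation, 500-530 nm channel) was read by laser-scanning cytometry and normalized to 20 uM Triacsin C.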

[21] = measured here: cell count channel max response
[22] = measured here: lipid channel max response

CC(C)(c1ccc(O)cc1)c1ccc(O)cc1
inactive: Potency [1] | Potency [2] | Potency [3] | Potency [4] | Potency [5] | Potency [6] | Potency [7] | Potency [8] | Potency [9] | Potency [10] | Potency [11] | Potency [12] | Potency [13] | Potency [14] | Potency [15]

O=C1NC(c2cccc([N+](=O)[O-])c2)=CCN1c1ccccc1O
inactive: outcome [16] | outcome [17] | outcome [18] | outcome [19]

NC(N)=NCCCCN=C(N)N
inactive: outcome [16] | outcome [17] | outcome [18] | outcome [19]

O=C(O)/C=C(\CC(=O)O)C(=O)O
inactive: activity change, negative = inhibition [20] 3.99%
-7.3%: max response [20, 21]
1.94%: max response [20, 22]

CCCC(=O)c1cc(O)c(O)cc1O
inactive: Potency [1] | Potency [2] | Potency [3] | Potency [4] | Potency [5] | Potency [6] | Potency [7] | Potency [9] | Potency [10] | Potency [11] | Potency [12] | Potency [13] | Potency [15]

CCCCC(CC)COC(=O)c1ccccc1C(=O)O (stereo unspecified)
inactive: Potency [1] | Potency [2] | Potency [3] | Potency [4] | Potency [5] | Potency [6] | Potency [7] | Potency [8] | Potency [9] | Potency [10] | Potency [11] | Potency [12] | Potency [13] | Potency [14] | Potency [15]

Nc1cccc2c(N)cccc12
inactive: Potency [1] | Potency [2] | Potency [3] | Potency [4] | Potency [5] | Potency [6] | Potency [7] | Potency [8] | Potency [9] | Potency [10] | Potency [11] | Potency [12] | Potency [13] | Potency [14] | Potency [15]

CC(=O)OC/C=C(C)/C=C/C=C(C)/C=C/C1=C(C)CCCC1(C)C
active: Potency [8] 50.1 µM | Potency [9] 50.1 µM | Potency [13] 50.1 µM | Potency [14] 39.8 µM
inactive: Potency [4]

COc1cc(C=O)ccc1O
inactive: Potency [1] | Potency [2] | Potency [3] | Potency [4] | Potency [5] | Potency [6] | Potency [7] | Potency [8] | Potency [9] | Potency [10] | Potency [11] | Potency [12] | Potency [13] | Potency [14] | Potency [15]

Oc1ccccc1
inactive: Potency [1] | Potency [2] | Potency [3] | Potency [4] | Potency [5] | Potency [6] | Potency [7] | Potency [8] | Potency [9] | Potency [10] | Potency [11] | Potency [12] | Potency [13] | Potency [14] | Potency [15]

CC(C)C(C)(C)C(C)(C)C(C)(C)S
inactive: Potency [1] | Potency [2] | Potency [3] | Potency [4] | Potency [5] | Potency [6] | Potency [7] | Potency [8] | Potency [9] | Potency [10] | Potency [11] | Potency [12] | Potency [13] | Potency [14] | Potency [15]

Cn1cnc2c(NCc3ccccc3)nc(NCCO)nc21
inactive: outcome [16] | outcome [17] | outcome [18] | outcome [19]

CC(C)N(CCC(=O)c1ccc2ccccc2c1)Cc1ccccc1
inactive: outcome [16] | outcome [17] | outcome [19]

C[C@]12CCC(=O)C=C1CC[C@@H]1[C@@H]2[C@@H](O)C[C@@]2(C)[C@H]1CC[C@]2(O)C(=O)COC(=O)CCC(=O)O
inactive: outcome [19]

COc1ccccc1N1CCN(CCN2C(=O)CC3(CCCC3)CC2=O)CC1
inactive: outcome [16] | outcome [17] | outcome [18] | outcome [19]

CN(C)c1cc2c(Nc3ccc4c(cnn4Cc4ccccc4)c3)ncnc2cn1
inactive: outcome [16] | outcome [17] | outcome [18]

C1N2CN3CN1CN(C2)C3
inactive: activity change, negative = inhibition [20] 4.78%
6.42%: max response [20, 22]
-0.0775%: max response [20, 21]

Nc1ccc(O)cc1
active: Potency [1] 39.8 µM | Potency [2] 31.6 µM | Potency [3] 50.1 µM | Potency [5] 39.8 µM | Potency [6] 50.1 µM | Potency [7] 39.8 µM | Potency [8] 25.1 µM | Potency [9] 31.6 µM | Potency [10] 39.8 µM | Potency [11] 50.1 µM | Potency [12] 39.8 µM | Potency [13] 25.1 µM | Potency [14] 25.1 µM | Potency [15] 50.1 µM

O=C(NO)c1ccccc1
inactive: Potency [1] | Potency [2] | Potency [3] | Potency [4] | Potency [5] | Potency [6] | Potency [7] | Potency [8] | Potency [9] | Potency [10] | Potency [11] | Potency [12] | Potency [13] | Potency [14] | Potency [15]

C1=CC2C3C=CC(C3)C2C1 (stereo unspecified)
inactive: Potency [1] | Potency [2] | Potency [3] | Potency [4] | Potency [5] | Potency [6] | Potency [7] | Potency [8] | Potency [9] | Potency [10] | Potency [11] | Potency [12] | Potency [13] | Potency [14] | Potency [15]
